Source: PubChem (several laboratories)
This is a sample that favours compounds with a hit; in the whole collection about 1.8% have one here.
eIF4E-4G inh = eIF4E/eIF4G interaction inhibition in translation initiation; inhibition, % at 21.7 µM; 220,000 tested, 0.37% active; AID 782; P63073+Q04637; TR-FRET eIF4E-eIF4GI(517-606) binding, 2 h;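 active = inhibition above about 30%, limit read from the data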;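 also: 0% = full FRET control wells and 100% = background wells lacking eIF4GI fragment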
PGE2 EP2 inh = EP2 receptor (human) inhibition | 260,000 tested, 0.52% active | C6 glioma cells expressing human EP2, cAMP TR-FRET; cells stimulated with saturating PGE2 | inhibition, % at 25 µM;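 active = percent inhibition above 40 after rounding to a whole number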;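 also: rat C6 glioma host cells with rolipram phosphodiesterase inhibitor present; the protocol text gives 20 µM as final concentration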
Target sequence (P43116 whole entry, looked up): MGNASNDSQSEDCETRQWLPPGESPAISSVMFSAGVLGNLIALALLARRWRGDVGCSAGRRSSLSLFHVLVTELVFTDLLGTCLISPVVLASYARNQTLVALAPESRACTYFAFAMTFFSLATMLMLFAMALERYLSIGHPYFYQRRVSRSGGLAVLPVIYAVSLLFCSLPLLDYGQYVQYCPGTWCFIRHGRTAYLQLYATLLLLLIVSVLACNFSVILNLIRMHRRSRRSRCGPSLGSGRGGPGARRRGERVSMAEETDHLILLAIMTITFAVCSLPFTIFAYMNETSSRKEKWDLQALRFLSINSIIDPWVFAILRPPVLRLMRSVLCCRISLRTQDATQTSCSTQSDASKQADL
PERK inh = human PERK inhibition, primary cell-based screen; Q9NZJ5; CHO PERK-DD fusion, SEAP luminescence translation reporter; inhibition, % at 5.6 µM; 220,000 tested, 0.17% active; AID 1416;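 active = inhibition above the mean inhibition of all tested compounds plus 3 SD, set separately per screening campaign, cut at about 2.9% in these data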;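 also: PERK kinase domain activated by AP20187 dimerizer at 100 nM; 0% = DMSO with dimerizer and 100% = rapamycin at 8.4 µM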
EP2 mod = modulates human prostaglandin E2 receptor EP2 signaling; AID 940; 260,000 tested, 0.83% active; induction, % at 25 µM; EP2-expressing cells, cAMP HTRF FRET, PGE2 co-stimulation;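 active = compounds whose cAMP rise, as percent of the full-agonist control response, exceeds 60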;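 also: rat C6 glioma line stably carrying human EP2 under a CMV promoter; the protocol text gives 20 µM as final concentration; 100% = response of wells given 1 µM PGE2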
EP2 cAMP induct = human EP2 receptor cAMP induction, negative in counter-screens. shares compounds with EP2 mod. C6 glioma EP2 cells, cAMP HTRF induction; plus low (about EC15) PGE2 agonist. calls only at 20 µM (by protocol). 1,300 tested, 47% active;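 active = cAMP induction above 50% in the main assay while under 30% in all four parallel counter assays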;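 also: rat C6 glioma cells stably expressing human EP2 receptor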
* hit, by the source's call; i = inactive; . = no result given; + = active, no number.

SMILES	eIF4E-4G inh	PGE2 EP2 inh	PERK inh	EP2 mod	EP2 cAMP induct
c1ccc(-c2n[nH]nc2-c2ccccc2)cc1	-10	4	1	66*	+
c1ccc(-c2c3c(cc4ccccc24)C[N+]2(CCCCC2)C3)cc1	.	14	.	-6	.
COCCn1c(=O)n(CC(=O)NCc2cccc(OC)c2)c2cccnc21	.	3	.	-58	.
COc1ccc(CNC(=O)c2cnn3c(C(F)F)cc(-c4ccccc4)nc23)cc1OC	.	6	.	27	.
COc1ccc2c(c1)C(C)=CC(C)(C)N2S(=O)(=O)c1ccc(Br)cc1	-1	6	0	69*	+
Cc1cc(-c2nc(-c3ccc(C(C)(C)C)cc3)no2)no1	-3	6	1	-5	.
CC1CCc2c(sc(N)c2C(=O)OC(C)C)C1 (centres undefined)	-3	12	1	68*	i
O=c1[nH]ncc2c3ccccc3n(Cc3ccc(F)cc3)c12	-14	13	0	28	.
COCC(=O)Nc1sc2c(c1C(=O)OC)CCCC2	-3	0	0	2	.
COc1ccc(N2C(=O)c3ccccc3C2=O)cc1	0	6	2	15	.
COc1ccc(C(=O)N2N=C(C(C)C)CC2(O)C(F)(F)F)cc1 (centres undefined)	.	18	.	4	.
O=c1[nH]ncc2c3ccccc3n(Cc3cccc(Cl)c3)c12	6	8	0	60	i
COc1cc(NS(=O)(=O)c2ccc(NC(=S)NC(=O)C3CCCC3)cc2)nc(OC)n1	-1	15	1	-77	.
CCOC(=O)c1ccc2nc(C(F)(F)F)[nH]c(=O)c2c1	-4	13	1	73*	i
CSc1nc(NCc2ccco2)c2ccccc2n1	0	16	-1	65*	i
Cn1c(=O)sc2cc(S(=O)(=O)NC3CCN(Cc4ccccc4)CC3)ccc21	.	5	.	-36	.
CCOc1ccc(N2CC(C(=O)Nc3cccc(C(C)=O)c3)CC2=O)cc1 (centres undefined)	.	8	.	-12	.
COc1cc(OC)c2c(-c3ccccc3)cc(=O)oc2c1	-1	17	2	49	.
O=C(Cc1ccccc1)Nc1ccccc1N1CCN(c2ccccc2)CC1	-11	5	-1	72*	+
CCCCOc1cc(C)nc(NCc2ccccc2)n1	-7	11	0	78*	+
COc1nccnc1NS(=O)(=O)c1ccc(NC(=S)NC(=O)c2ccc(F)c(F)c2)cc1	-1	7	1	-9	.
CC[C@H](C)C(=O)O[C@H]1C[C@@H](C)C=C2C=C[C@H](C)[C@H](CC[C@@H]3C[C@@H](O)CC(=O)O3)[C@H]21	0	10	0	33	i
CC(Sc1cnc2ccccc2n1)C(=O)O (centres undefined)	-2	19	-1	68*	i
O=c1cc(N2CCCCC2)c(-c2ccccc2)nn1Cc1c(Cl)cccc1Cl	-14	2	2	80*	+
CSc1ccccc1NC(=O)CN(C)Cc1cccc(Cl)c1	2	6	0	66*	+
SMILES	eIF4E-4G inh	PGE2 EP2 inh	PERK inh	EP2 mod	EP2 cAMP induct
COc1cccc(C(=O)Nc2nnc(-c3ccc(Cl)cc3)o2)c1	-14	11	.	2	.
CCc1c(C)nc2cc(-c3cccs3)nn2c1N1CCC(O)CC1	.	16	.	-59	.
Cc1noc(C)c1CSc1nc2sc3c(c2c(=O)n1C)CCCC3	-37	6	0	63*	i
CN(C)c1ncc(S(=O)(=O)c2ccccc2)c(N)n1	0	10	2	28	.
Fc1ccccc1Nc1nc2c(s1)CCc1ccccc1-2	5	21	0	79*	+
O=C(NC1CCCC1)C(c1cccs1)N(C(=O)Cc1cccs1)c1cccc(F)c1 (centres undefined)	.	12	.	21	.
Cn1c(=O)oc2cc(S(=O)(=O)NC3(c4ccc(F)cc4)CC3)ccc21	.	9	.	-79	.
COc1ccc(NC(=O)c2sc3nc4ccc(C)cc4cc3c2N)cc1	.	13	.	-13	.
O=C(c1ccco1)N1CCN(c2c(-c3ccccc3)c3cc(Cl)ccc3[nH]c2=O)CC1	-35	9	-1	47	.
O=C(Nc1ccccc1F)N(CCN1CCOCC1)Cc1cc2cc3c(cc2[nH]c1=O)OCCO3	.	5	.	-5	.
Brc1ccc(Cn2c(-c3ccc(Br)o3)nc3ccccc32)o1	5	13	-1	68*	+
